From PubChem BioAssay (Tox21)
Records with an inconclusive call do not appear. Where a call stands in place of a potency, no number is given. Active and inactive are the calls of the source. The call rests on the fitted dose curve; in most records, active means well fitted cell-killing curve with a large enough effect in the repeat runs; inconclusive means weak or mixed curves, or effect the other way; inactive means flat fitted curve, though single readings scatter.
Potency means the concentration at half of the fitted maximal effect.

Test: qHTS assay to identify small molecule agonists of the androgen receptor (AR) signaling pathway in the presence of an antagonist - cell viability counter screen (AID 1259379); further: nearly all actives have a fitted effect of over 25% in size
Details: MDA-kb2 viability, CellTiter-Fluor, 16 h; series mostly up to 92.4 µM
Description: National Center for Advancing Translational Sciences [NCATS]
NIH Chemical Genomics Center [NCGC]
U.S. Environmental Protection Agency [EPA]
National Institutes of Environmental Health Sciences [NIEHS]
National Toxicology Program [NTP]
U.S. Food and Drug Administration [FDA]
Androgen receptor (AR) is an important member of nuclear receptor family. Its signaling plays a critical role in AR-dependent prostate cancer and other androgen related diseases. Considerable attention has been given in the past decades to develop methods to study and screen for the environmental chemicals that have the potential to interfere with metabolic homeostasis, reproduction, developmental and behavioral functions. Therefore AR binding assay for screening against androgen agonists and antagonists can be used to identify potential endocrine disruptors.
MDA-kb2 cells (from ATCC, deposited by Wilson et al.) are human breast carcinoma cells that were stably transfected with a luciferase reporter gene under control of the MMTV promoter that contains response elements for both androgen receptor (AR) and glucocorticoid receptor (GR). This particular screening for measuring luciferase reporter gene activity using MDA-kb2 cells against Tox21 10K library compounds is a confirmation study on agonist mode screening in the presence of AR-antagonist compound (Nilutamide) at 3.0uM final concentration. The cytotoxicity of the compounds was tested in parallel by measuring the cell viability using CellTiter-Fluor assay system (Promega, Madison, WI) in the same wells.
Tox21 Assay Protocol Summary:
MDA-kb2 cells (cells cultured without CO2) were dispensed at 3,000 cells/well in 4uL of culture medium into white wall/solid-bottom 1536-well plates (Corning Life Sciences, Corning, NY) using a Multidrop Combi (Thermo Fisher Scientific Inc., Waltham, MA) dispenser. The assay plates were incubated at 37C and 0% CO2 for 5hr. One uL of 3.0uM (final concentration) Nilutamide or assay buffer was added using two separate tips of Flying Reagent Dispenser (FRD, Aurora Discovery, San Diego, CA). Then 23nL of compounds dissolved in DMSO at 15 concentrations and positive controls were transferred to the assay plates using a Pintool station (Wako, San Diego, CA). The assay plates were incubated at 37C and 0% CO2 for 16 hr. After 15hr incubation at 37C, 1uL/well CellTiter-Fluor reagent (Promega Corporation) was added to each well of the assay plates using FRD. After 1hr incubation at 37C and 0% CO2, the fluorescence signal was measured using a ViewLux plate reader (PerkinElmer, Shelton, CT).
In the case of `c1ccc2nc(N3CCNCC3)ccc2c1`, the Potency is reported as “inactive”.
For `O=C(O)CCCCCCNC1c2ccccc2CCc2ccccc21`, the Potency was “inactive”.
For `CCCCN(CCCC)C(=S)S`, the Potency was “inactive”.
For `O.O.O.O=C([O-])[C@H]([O-])[C@@H]([O-])C(=O)[O-].O=C([O-])[C@H]([O-])[C@@H]([O-])C(=O)[O-].[K+].[K+].[Sb+3].[Sb+3]`, the Potency was 17.3 µM (active).
With `O=[N+]([O-])c1ccc(Cl)c(Cl)c1Cl` the Potency was “inactive”.
In the case of `COC(=O)N(OC)c1ccccc1COc1ccn(-c2ccc(Cl)cc2)n1`, the Potency is reported as 1.37 µM (active).
With `Nc1cc(Cl)ccc1Cl` the Potency was “inactive”.
With `CC[N+]1(CC)CCC(OC(=O)C(O)(c2ccccc2)c2ccccc2)C1` (stereo not given) the Potency was “inactive”.
With `CC(Cc1ccc2c(c1)OCO2)NO` (stereo not given) the Potency was “inactive”.
With `Cc1ccc2cc3c(ccc4ccccc43)c3c2c1CC3` the Potency was “inactive”.
With `C=C(C)C(=O)[O][Sn]([CH2]CCC)([CH2]CCC)[CH2]CCC` the Potency was 1.72 µM (active).
For `[Cl][Hg][c]1ccccc1`, the Potency was 12.2 µM (active).
In the case of `[Cl-].[Cl-].[Cl-].[Yb+3]`, the Potency is reported as “inactive”.
For `O=[N+]([O-])c1cccc2cccc([N+](=O)[O-])c12`, the Potency was “inactive”.
With `CC[C@]1(O)CC[C@H]2[C@@H]3CCC4=CCCC[C@@H]4[C@H]3CC[C@@]21C` the Potency was “inactive”.
In the case of `C=CC(=C)C`, the Potency is reported as “inactive”.
For `O=[N+]([O-])c1cc(C(F)(F)F)c(Cl)c([N+](=O)[O-])c1Nc1ncc(C(F)(F)F)cc1Cl`, the Potency was 6.11 µM (active).
In the case of `CN1C(=O)[C@@H](NC(=O)c2cc3ccccc3[nH]2)N=C(c2ccccc2)c2ccccc21`, the Potency is reported as “inactive”.
In the case of `Cc1cc2c3c(c1)C(c1ccccc1)=N[C@@H](NC(=O)c1ccncc1)C(=O)N3CC2`, the Potency is reported as “inactive”.
For `O=c1[nH]c(Cl)c(Cl)cc1Cl`, the Potency was “inactive”.
For `[C-]1=CC=CC1.[Cl][Zr+2][Cl].c1cc[cH-]c1`, the Potency was “inactive”.
With `CC(=O)[O][Pb]([c]1ccccc1)([c]1ccccc1)[c]1ccccc1` the Potency was 7.7 µM (active).
With `C[N+]1(C)[C@@H]2CC[C@H]1CC(OC(=O)C(CO)c1ccccc1)C2` (stereo not given in full) the Potency was “inactive”.
With `ClC1(Cl)C2(Cl)C3(Cl)C4(Cl)C(Cl)(Cl)C5(Cl)C3(Cl)C1(Cl)C5(Cl)C24Cl` (stereo not given) the Potency was “inactive”.
With `CCC(C)c1cccc(C(C)CC)c1O` (stereo not given) the Potency was “inactive”.
In the case of `[F][Sn]([c]1ccccc1)([c]1ccccc1)[c]1ccccc1`, the Potency is reported as 4.33 µM (active).
With `CNC(=O)O/N=C(\C)C(C)S(C)(=O)=O` (stereo not given) the Potency was “inactive”.
In the case of `C=CC(=O)[O][Sn]([CH2]CCC)([CH2]CCC)[CH2]CCC`, the Potency is reported as 4.33 µM (active).
In the case of `CC(C)(C)c1ccc(OP(=O)(Oc2ccccc2)Oc2ccccc2)cc1`, the Potency is reported as “inactive”.
In the case of `COc1ccc(Cc2nccc3cc(OC)c(OC)cc23)cc1OC`, the Potency is reported as 18.8 µM (active).
In the case of `COCCC#N`, the Potency is reported as “inactive”.
With `O=S(=O)(O)F` the Potency was “inactive”.
For `CCn1cc[n+](C)c1` (tested in a mixture with another compound), the Potency was “inactive”.
For `CC(=O)[O-].CC(=O)[O-].[Co+2]`, the Potency was “inactive”.
In the case of `CCCN`, the Potency is reported as “inactive”.
For `ClC1=C(Cl)[C@]2(Cl)[C@H]3[C@H]([C@@H]4C=C[C@H]3C4)[C@@]1(Cl)C2(Cl)Cl`, the Potency was “inactive”.
With `Cc1nn(-c2cc(NS(C)(=O)=O)c(Cl)cc2Cl)c(=O)n1C(F)F` the Potency was “inactive”.
For `O=C(CCCCl)c1ccc(F)cc1`, the Potency was “inactive”.
In the case of `CN`, the Potency is reported as “inactive”.
In the case of `COc1ccc2c3c1O[C@H]1[C@H](O)CC[C@H]4[C@@H](C2)N(C)CC[C@@]341`, the Potency is reported as “inactive”.
